Screens: PubChem, several laboratories
Bead autofluor: flagged as autofluorescent in microsphere protease counterscreen | compound autofluorescence counterscreen, microsphere flow cytometry; hits give high values | AID 624483 | fluorescence intensity (no concentration beside the values) | hit rate 3.1% among 360,000; in the data active = fluorescence intensity above about 16000; inconclusive = no clear call, values can overlap the other calls
BoNT-F LC inh: inhibitors of Botulinum neurotoxin F light chain protease. Multiplex microsphere protease cleavage assay, flow cytometry. inhibition, % at 10 µM. hit rate 0.22% among 360,000. AID 588497; in the data active = inhibition above about 35%, passing the limit was not always enough; inconclusive = no clear call, values can overlap the other calls; also: plate controls were buffer without enzyme for full effect and enzyme alone for no effect
BoNT-A LC inh2: BoNT A light chain protease inhibition; inhibition, % at 10 µM; hit rate 0.17% among 360,000; multiplex microsphere protease substrate cleavage, flow cytometry; also: plate controls were buffer without enzyme for full effect and enzyme alone for no effect
BH1578 lux ind: inducers of Vibrio cholerae quorum light production without autoinducers; V. cholerae BH1578 lux reporter, luminescence, 6 h; activation, % at 18.7 µM; hit rate 0.16% among 350,000; in the data active = activation mostly above about 9.7%, no sharp cut-off; inconclusive = no clear call, values can overlap the other calls; inactive = mostly below about 3.7%
MazEF act: MazEF (E. coli) toxin RNase activation. AID 504720. hit rate 0.32% among 350,000. activation, % at 20 µM. P0AE70. FAM/BHQ RNA-DNA oligo cleavage fluorescence, 5 h; in the data active = activation above about 50%
Target sequence (P0AE70 whole entry, looked up): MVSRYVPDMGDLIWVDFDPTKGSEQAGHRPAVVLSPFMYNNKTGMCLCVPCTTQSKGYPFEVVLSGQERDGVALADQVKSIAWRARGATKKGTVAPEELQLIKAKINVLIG
Anthrax LF inh2: blocks Bacillus anthracis lethal factor protease; inhibition, % at 10 µM; AID 588501; multiplex microsphere protease cleavage assay, LF; hit rate 0.12% among 360,000; also: plate controls were buffer without enzyme for full effect and enzyme alone for no effect
Active calls of the source: *. Shown are actives, neighbours in structure and some others; about 3.9% of the full set was active somewhere. Rule as the data show it, unless noted: active = inhibition above about 30%; inconclusive = no clear call, values can overlap the other calls; inactive = below that.

Screening O=C(Nc1cccc(C(F)(F)F)c1)c1cc2c(=O)c3ccccc3oc2nc1C(F)(F)F returned Bead autofluor 23568*, BoNT-F LC inh -5, BoNT-A LC inh2 inconclusive, BH1578 lux ind -2, MazEF act 9 and Anthrax LF inh2 1.
O=C(Nc1cccc(F)c1)c1ccc(-c2cccnc2)c2ccoc12 was read as Bead autofluor 3071, BoNT-F LC inh -18, BoNT-A LC inh2 -1, BH1578 lux ind inactive and Anthrax LF inh2 -3.
Screening CC1CCCCC1NC(=O)c1cn(C)c2ccc(S(=O)(=O)N3CCCC3)cc2c1=O (stereo not given) returned Bead autofluor 20217*, BoNT-F LC inh -3, BoNT-A LC inh2 inconclusive, BH1578 lux ind inactive, MazEF act -4 and Anthrax LF inh2 -2.
CCN(CC)c1ccc2cc(-c3nnc(-c4ccncc4)o3)c(=O)oc2c1 was read as Bead autofluor 24761*, BoNT-F LC inh 6, BoNT-A LC inh2 3, BH1578 lux ind 0, MazEF act inactive and Anthrax LF inh2 13.
For O=C(NC1CCCC1)C1CCCN(S(=O)(=O)c2ccc(-n3cnnn3)cc2)C1 (stereo not given) the results were Bead autofluor 4357, BoNT-F LC inh 3, BoNT-A LC inh2 0, BH1578 lux ind 0, MazEF act 0 and Anthrax LF inh2 -5.
`O=[N+]([O-])c1nn(-c2ccccc2)[n+]([O-])c1N1CCN(c2ccccc2F)CC1` gave Bead autofluor 1985, BoNT-F LC inh -4, BoNT-A LC inh2 0, BH1578 lux ind 0, MazEF act 144* and Anthrax LF inh2 -2.
For CCn1c(Cc2ccccc2)nnc1SCC(=O)Nc1cc(C)on1 the results were Bead autofluor 21460*, BoNT-F LC inh 3, BoNT-A LC inh2 3, BH1578 lux ind -3, MazEF act 3 and Anthrax LF inh2 -4.
Screening COc1ccc(OC)c(NC(=O)C2CCN(c3ncccn3)CC2)c1 returned Bead autofluor 19922*, BoNT-F LC inh -1, BoNT-A LC inh2 1, BH1578 lux ind inactive, MazEF act 2 and Anthrax LF inh2 -4.
Nc1nc(Br)c2c(F)cccc2c1-c1ccc(F)cc1 was read as Bead autofluor 22286*, BoNT-F LC inh 2, BoNT-A LC inh2 3, BH1578 lux ind inactive, MazEF act 7 and Anthrax LF inh2 0.
`CC(NC(=O)c1ccc2c(c1)OCO2)C1CCCO1` (stereo not given) gave Bead autofluor 22158*, BoNT-F LC inh 1, BoNT-A LC inh2 0, BH1578 lux ind 0, MazEF act -6 and Anthrax LF inh2 0.
For C/C=C/C=[N+](\[O-])C(C)/C(=N/O)c1ccc(F)cc1 (stereo not given) the results were Bead autofluor 16840*, BoNT-F LC inh -5, BoNT-A LC inh2 -2, BH1578 lux ind inactive, MazEF act 0 and Anthrax LF inh2 1.
`CCc1ccc(NCc2nc(-c3ccccc3)no2)cc1` gave Bead autofluor 10365, BoNT-F LC inh 3, BoNT-A LC inh2 0, BH1578 lux ind 0, MazEF act -1 and Anthrax LF inh2 -1.
For CC(=O)C1=C(S(=O)(=O)c2ccc(C)cc2)CS(=O)(=O)C1 the results were Bead autofluor 4834, BoNT-F LC inh 3, BoNT-A LC inh2 1, BH1578 lux ind -1, MazEF act 2 and Anthrax LF inh2 11.
For CC1CC(=O)N(CC(=O)Nc2ccc3c(c2)OCCO3)c2ccccc2S1 (stereo not given) the results were Bead autofluor 16421*, BoNT-F LC inh 2, BoNT-A LC inh2 0, BH1578 lux ind 0, MazEF act 11 and Anthrax LF inh2 -1.
For Cc1ccc(S(=O)(=O)N(CC(=O)N2CCN(c3ccccc3F)CC2)C2CCCCC2)cc1 the results were Bead autofluor 20732*, BoNT-F LC inh -3, BoNT-A LC inh2 -1, BH1578 lux ind 0, MazEF act 2 and Anthrax LF inh2 -1.
O=C(O)c1ccc(-c2ccc(OS(=O)(=O)c3ccccc3F)cc2)cc1 was read as Bead autofluor 5387, BoNT-F LC inh 8, BoNT-A LC inh2 -1, BH1578 lux ind 0, MazEF act 1 and Anthrax LF inh2 -2.
`N#C/C(=C\c1ccccc1[N+](=O)[O-])C(=O)NCc1ccccc1` gave Bead autofluor 4673, BoNT-F LC inh inconclusive, BoNT-A LC inh2 inconclusive, BH1578 lux ind -1, MazEF act -13 and Anthrax LF inh2 -9.
